Here are results for 18 compounds from PubChem BioAssay (NCATS).

One assay relates to C33A. Kind of assay: Primary qHTS to identify gynecologic anti-cancer compounds using libraries of approved drugs and bioactive compounds (AID 1345084). For activity change, negative = cytotoxicity: % is set by controls: 0 for no effect and ±100 for the full control effect. Note: nearly all actives have a fitted effect of over 55% in size. To be noted: Gynecologic cancer cell panel viability, ATPlite luminescence, 48 h; series mostly up to 57.5 µM. Summed up: (§1)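 In this quantitative HTS, cell killing is estimated from loss of ATP-dependent luciferase light. Cells see five compound concentrations over a 48 h exposure.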
Background: qHTS replaces the single test concentration by a dilution series.

The next assay relates to CAOV3. The description is as above. The following applies: Gynecologic cancer cell panel viability, ATPlite luminescence, 48 h; series mostly up to 57.5 µM. Summed up:
as §1
Background: Cellular ATP, detected with luciferase, serves as a proxy for viable cell number.

The test system of the next assay is CASKI. The assay is described as above. The following applies: Gynecologic cancer cell panel viability, ATPlite luminescence, 48 h; series mostly up to 57.5 µM. Summed up:
as §1

For a further assay, the system named is HeLa. The assay is described as above. To be noted: Gynecologic cancer cell panel viability, ATPlite luminescence, 48 h; series mostly up to 57.5 µM. Summed up: as §1
The test system of the next assay is JEG-3. The description is as above. To be noted: Gynecologic cancer cell panel viability, ATPlite luminescence, 48 h; series mostly up to 57.5 µM. In short, it runs like this: as §1
A further assay concerns OV90. The assay is described as above. To be noted: Gynecologic cancer cell panel viability, ATPlite luminescence, 48 h; series mostly up to 57.5 µM. In short, it runs like this:
as §1

A further assay deals with KB-3-1. Kind of assay: Cytotoxic Profiling of Annotated Libraries Using Quantitative High-Throughput Screening (AID 1296008). For max response: % is set by controls: 0 for no effect and ±100 for the full control effect. Note: nearly all actives have a fitted effect of over 60% in size. The following applies: Five cell lines viability, CellTiter-Glo ATP luminescence, 48-72 h; max response: stronger effect = lower value. In short, it runs like this: (§2)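 Cells exposed to compounds for 48 or 72 hr at 37 degrees Celsius. Viability read as ATP-coupled luminescence with CellTiter-Glo after 10 min at room temperature.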

The test system of the next assay is PA-1. Kind of assay: Primary qHTS to identify gynecologic anti-cancer compounds using libraries of approved drugs and bioactive compounds (AID 1345084). For activity change, negative = cytotoxicity: % is set by controls: 0 for no effect and ±100 for the full control effect. Note: nearly all actives have a fitted effect of over 55% in size. The following applies: Gynecologic cancer cell panel viability, ATPlite luminescence, 48 h; series mostly up to 57.5 µM. In short, it runs like this: as §1
A further assay concerns Es-2. The description is as above. The following applies: Gynecologic cancer cell panel viability, ATPlite luminescence, 48 h; series mostly up to 57.5 µM. In short, it runs like this: as §1
The test system of a further assay is Hek293T. The description is as above. To be noted: Gynecologic cancer cell panel viability, ATPlite luminescence, 48 h, control line for the selectivity index; series mostly up to 57.5 µM. In short, it runs like this:
as §1

Another assay relates to NIH3T3. Kind of assay: Cytotoxic Profiling of Annotated Libraries Using Quantitative High-Throughput Screening (AID 1296008). For max response: % is set by controls: 0 for no effect and ±100 for the full control effect. Note: nearly all actives have a fitted effect of over 60% in size. To be noted: Five cell lines viability, CellTiter-Glo ATP luminescence, 48-72 h; max response: stronger effect = lower value. Summed up:
as §2

The subject of another assay is W2. In words: qHTS profiling for inhibitors of Plasmodium falciparum proliferation (AID 504749). Note: nearly all actives have a fitted effect of over 60% in size. The following applies: P. falciparum in erythrocytes, SYBR Green DNA, 72 h; series mostly up to 28.7 µM. Summed up: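 SYBR Green fluorescence (ex 485 nm, em 535 nm) reports parasite DNA after 72 h compound exposure of infected red cells at 0.3% parasitemia, 2.5% hematocrit; signal normalized to 0.29 uM artemisinin and vehicle wells.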

Structures are written as SMILES. Records with an inconclusive call do not appear. A number with no mark means an inactive call. Active and inactive are the calls of the source. Calls come from the whole dose curve; as a rule, active = well fitted curve in the direction sought with a large enough effect; inconclusive = small, poorly fitted or top-dose-only effect, or another doubt; inactive = no such curve, though single readings can be large; an effect the other way counts as inactive or inconclusive.
Potency is the fitted concentration of half-maximal effect.

Take `C=C1C(=O)O[C@@H]2[C@H]3C(C)=CC(=O)C3=C(C)[C@@H](OC(=O)/C(C)=C\C)[C@H](O)[C@@H]12`: the Potency entry in the assay on C33A, with CAOV3, in the assay on CASKI, in the assay with HeLa, in the assay with JEG-3 and with OV90 was “inactive” in each case.

With `CCOC(=O)c1csc(Nc2ccc(Cl)cc2)n1`, the max response in the assay on KB-3-1 is -19%. The Potency result in the assay with C33A, with CAOV3, in the assay on CASKI, with HeLa, in the assay on JEG-3 and with OV90 was “inactive” in each case. Moreover, the Potency entry in the assay with PA-1 is “inactive”.

With `CC(C)(C)[C@H](NC(=O)c1ccc(N)c(Cl)c1)C(=O)N1CCC[C@H]1C(=O)N[C@H](C#N)CC(=O)O`, in the assay with KB-3-1, the max response was 5.39%. Besides, the Potency entry with C33A, in the assay with CAOV3, in the assay with CASKI, in the assay on Es-2, in the assay with HeLa and in the assay with Hek293T was “inactive” each time. The Potency entry with JEG-3, in the assay on OV90 and with PA-1 was “inactive” each time.

As for `O=C(Nc1cccc(C(F)(F)F)c1)Nc1ccc(Br)cc1-c1nn[nH]n1`, the Potency entry in the assay on JEG-3 was “inactive”.

`CC1(C)CN(C(=O)c2ccc(-c3cccc4nc(NC(=O)C5CC5)nn34)cc2)C1`: in the assay on KB-3-1, the compound was called inactive. In addition, the Potency result in the assay on C33A, in the assay on CASKI, in the assay with Es-2, in the assay on HeLa, with Hek293T and in the assay with JEG-3 was “inactive” in each case. Besides, the Potency result in the assay on OV90 and in the assay with PA-1 was “inactive” throughout.

Take `C=C1C(=O)OC2/C=C(\C)CC/C=C(\C)CC(OC(C)=O)C12` (stereo not drawn): the Potency with NIH3T3 was 23.1 µM (active). Also, the Potency result in the assay with C33A, with CASKI, in the assay with HeLa, with Hek293T, with JEG-3 and in the assay with OV90 was “inactive” throughout.

Consider `Nc1ncnc2c1c(-c1ccc(Oc3ccccc3)cc1)nn2[C@@H]1CCCNC1`, for which, in the assay with KB-3-1, the max response was -20%. Besides, the Potency entry in the assay on HeLa and in the assay with JEG-3 was “inactive” in each case. The Potency in the assay on PA-1 is 25.1 µM (active).

As to `C=C1C(=O)O[C@H]2CC(=C)[C@H]3CC[C@@](C)(O)[C@@H]3CC12` (stereo partly drawn), the max response in the assay with KB-3-1 was -21.5%. Also, the Potency result with CASKI, in the assay with Es-2, in the assay with HeLa and in the assay with OV90 was “inactive” in each case.

With `CC(C)c1cccc(C(C)C)c1NC(=O)Nc1ccc(Sc2ccc([N+](=O)[O-])cc2)cc1`, the Potency in the assay on KB-3-1 is 10.3 µM (active). For the same compound, the Potency entry in the assay with C33A, in the assay on CAOV3, in the assay on CASKI, in the assay on Es-2, with HeLa and with JEG-3 was “inactive” each time. Further, the Potency result in the assay on OV90 and with PA-1 was “inactive” in each case.

Take `C=CCNC1=C2C[C@@H](C)C[C@H](OC)[C@H](O)[C@@H](C)/C=C(\C)[C@H](OC(N)=O)[C@@H](OC)/C=C\C=C(/C)C(=O)NC(=CC1=O)C2=O`: the Potency in the assay with W2 was 1.2 µM (active). Besides, the max response in the assay with KB-3-1 was -34.3%.

In the case of `Cc1ccc(-c2c(C(=O)CCl)n(CCCO)c3ncnc(N)c23)cc1`, the max response in the assay on KB-3-1 is -3.1%. For the same compound, the Potency entry in the assay on CASKI, with HeLa, in the assay with Hek293T, in the assay with JEG-3, with OV90 and in the assay on PA-1 was “inactive” each time.

`CCNC(=O)C#Cc1ccc2c(C(=Nc3ccc(CN(C)C)cc3)c3ccccc3)c(O)[nH]c2c1`: the figures for the Potency in the assay with KB-3-1, in the assay on NIH3T3 and in the assay on OV90 were 0.0282 µM (active), 0.709 µM (active) and 0.447 µM (active), respectively. For the same compound, the Potency entry in the assay on C33A, in the assay on Hek293T and in the assay on JEG-3 was “inactive” each time.

In the case of `CCC(C)C(=O)OC1C(C)C2(O)C(C=C(CO)CC3(O)C(=O)C(C)=CC32)C2C(C)(C)C12OC(=O)C(C)C` (stereo not drawn), the max response in the assay with KB-3-1 is 7.48%; in the assay on NIH3T3 it was -1.26%. The Potency result with CAOV3, in the assay with CASKI, in the assay on HeLa, in the assay on Hek293T, in the assay on JEG-3 and in the assay with OV90 was “inactive” in each case. Also, the Potency entry in the assay with PA-1 is “inactive”.

In the case of `CC(NC(=O)Cc1cc(F)cc(F)c1)C(=O)NC1C(=O)N(C)c2ccccc2-c2ccccc21` (stereo not drawn), the Potency in the assay on KB-3-1 was 16.4 µM (active). The Potency result in the assay with C33A, in the assay with CASKI, in the assay with Es-2, in the assay with HeLa, in the assay on Hek293T and in the assay with JEG-3 was “inactive” in each case. For the same compound, the Potency entry in the assay on OV90 was “inactive”.

As for `Cc1cc2ncc(C(=O)NCC(C)(C)NCC(=O)N3CCC[C@H]3C#N)cn2n1`, the max response with KB-3-1 is 3.28%. Moreover, in the assay with OV90, the Potency entry is “inactive”.

For the compound `COc1cc(CCO)ccc1O[C@@H]1O[C@H](CO)[C@@H](O)[C@H](O)[C@H]1O`, the max response in the assay with KB-3-1 was 7.87%; in the assay on NIH3T3 it was -23.9%. In addition, the Potency entry in the assay with CAOV3 and in the assay with OV90 was “inactive” in each case.

On to `CC(CCC1(O)OC2CC3C4CC=C5CC(O[C@@H]6O[C@H](CO)[C@@H](O[C@@H]7O[C@@H](C)[C@H](O)[C@@H](O)[C@H]7O)[C@H](O)[C@H]6O[C@@H]6O[C@@H](C)[C@H](O)[C@@H](O)[C@H]6O)CCC5(C)C4CCC3(C)C2C1C)CO[C@@H]1O[C@H](CO)[C@@H](O)[C@H](O)[C@H]1O` (stereo partly drawn), for which the max response in the assay on KB-3-1 was 6.64%. Moreover, the activity change, negative = cytotoxicity with CAOV3 is -11% [at 11.6 µM]; in the assay with CASKI, 1.54% [at 11.6 µM]; in the assay on Es-2, 4.17% [at 11.6 µM]; with HeLa it was -7.05% [at 11.6 µM]; with Hek293T it was 4.44% [at 11.6 µM]; in the assay on JEG-3, 10.4% [at 11.6 µM]. Also, the activity change, negative = cytotoxicity in the assay with OV90 was -6.71% [at 11.6 µM].

For `CC(O)(C(=O)O)C1CCC2(C)C1CCC1(C)C2CCC2C3(C)CCC(O)C(C)(COC4OC(CO)C(O)C(O)C4O)C3CCC21C` (stereo not drawn), the max response with KB-3-1 is 1.95%; in the assay with NIH3T3, -2.95%. The Potency in the assay with Hek293T was 10 µM (active).
